Measured values reported in the supplement of paper PMC7411054.

Assays:
Conditions in all cases: treatment time: 24 h
A549-ACTB-RAB5A [1] = assay: lowest phenotypically active concentration; higher = less potent
Procedure, shortened: (§1)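 Cells from fifteen gene-edited reporter lines (A549, HepG2 and WPMY1) were treated for 24 h at 0.3, 1, 3 or 9 µM and imaged live, four wells per condition. Features were normalised per well to solvent control wells. A condition deviated if ≥3 of 4 wells passed the 95th percentile of control Euclidean distances and was reproducible if its median replicate Pearson correlation beat the 95th percentile of non-replicates; phenotypic activity needed both.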

A549-CANX-COX4 [2] = assay: as above
Procedure, shortened: as §1

A549-GM130-SQSTM1 [3] = assay: as above
Procedure, shortened: as §1

A549-TP53BP1-CLTA [4] = assay: as above
Procedure, shortened: as §1

A549-TUBA1B-RELA [5] = assay: as above
Procedure, shortened: as §1

HepG2-GM130-SQSTM1 [6] = assay: as above
Procedure, shortened: as §1

A549-ACTB-RAB5A [7] = assay: phenotypically active (imaging signature differs from DMSO and reproducible) at any of 0.3-9 uM (binary (1 = active, 0 = inactive)); higher = active
Procedure, shortened: as §1

A549-CANX-COX4 [8] = assay: as above
Procedure, shortened: as §1

A549-GM130-SQSTM1 [9] = assay: as above
Procedure, shortened: as §1

A549-TP53BP1-CLTA [10] = assay: as above
Procedure, shortened: as §1

A549-TUBA1B-RELA [11] = assay: as above
Procedure, shortened: as §1

HepG2-ACTB-RAB5A = assay: as above
Procedure, shortened: as §1

HepG2-CANX-COX4 = assay: as above
Procedure, shortened: as §1

HepG2-GM130-SQSTM1 [12] = assay: as above
Procedure, shortened: as §1

HepG2-TP53BP1-CLTA = assay: as above
Procedure, shortened: as §1

HepG2-TUBA1B-RELA = assay: as above
Procedure, shortened: as §1

WPMY1-CANX-COX4 = assay: as above
Procedure, shortened: as §1

WPMY1-GM130-SQSTM1 = assay: as above
Procedure, shortened: as §1

WPMY1-TP53BP1-CLTA = assay: as above
Procedure, shortened: as §1

WPMY1-TUBA1B-RELA = assay: as above
Procedure, shortened: as §1

Structure (SMILES) | lowest phenotypically active concentration (A549-ACTB-RAB5A [1]) | lowest phenotypically active concentration (A549-CANX-COX4 [2]) | lowest phenotypically active concentration (A549-GM130-SQSTM1 [3]) | lowest phenotypically active concentration (A549-TP53BP1-CLTA [4]) | lowest phenotypically active concentration (A549-TUBA1B-RELA [5]) | lowest phenotypically active concentration (HepG2-GM130-SQSTM1 [6]) | phenotypically active (A549-ACTB-RAB5A [7]) | phenotypically active (A549-CANX-COX4 [8]) | phenotypically active (A549-GM130-SQSTM1 [9]) | phenotypically active (A549-TP53BP1-CLTA [10]) | phenotypically active (A549-TUBA1B-RELA [11]) | phenotypically active (HepG2-ACTB-RAB5A) | phenotypically active (HepG2-CANX-COX4) | phenotypically active (HepG2-GM130-SQSTM1 [12]) | phenotypically active (HepG2-TP53BP1-CLTA) | phenotypically active (HepG2-TUBA1B-RELA) | phenotypically active (WPMY1-CANX-COX4) | phenotypically active (WPMY1-GM130-SQSTM1) | phenotypically active (WPMY1-TP53BP1-CLTA) | phenotypically active (WPMY1-TUBA1B-RELA)
Cc1ccc(C(=O)N(CCCN)[C@@H](c2oc3cc(Cl)ccc3c(=O)c2Cc2ccccc2)C(C)C)cc1 | ≤ 0.3 µM | ≤ 0.3 µM | ≤ 0.3 µM | ≤ 0.3 µM | ≤ 0.3 µM | ≤ 0.3 µM | 1 (active) | 1 (active) | 1 (active) | 1 (active) | 1 (active) | 1 (active) | 1 (active) | 1 (active) | 1 (active) | 1 (active) | 1 (active) | 1 (active) | 1 (active) | 1 (active)
COCc1c(C(C)C)nc(C(C)C)c(/C=C/[C@@H](O)C[C@@H](O)CC(=O)O)c1-c1ccc(F)cc1 [cerivastatin] | ≤ 0.3 µM | 1 µM | 1 µM | ≤ 0.3 µM | 1 µM | ≤ 0.3 µM | 1 (active) | 1 (active) | 1 (active) | 1 (active) | 1 (active) | 1 (active) | 1 (active) | 1 (active) | 1 (active) | 1 (active) | 1 (active) | 1 (active) | 1 (active) | 1 (active)
Cc1cc(/N=N/c2ccc(S(=O)(=O)Nc3ccccn3)cc2)c(N)cc1O | 9 µM | 9 µM | 9 µM | 9 µM | 9 µM | 3 µM | 1 (active) | 1 (active) | 1 (active) | 1 (active) | 1 (active) | 1 (active) | 1 (active) | 1 (active) | 1 (active) | 1 (active) | 1 (active) | 1 (active) | 1 (active) | 1 (active)
Cc1c(CN2CCN(C(=O)[C@H](C)O)CC2)sc2c(N3CCOCC3)nc(-c3cnc(N)nc3)nc12 | ≤ 0.3 µM | ≤ 0.3 µM | ≤ 0.3 µM | ≤ 0.3 µM | ≤ 0.3 µM | ≤ 0.3 µM | 1 (active) | 1 (active) | 1 (active) | 1 (active) | 1 (active) | 1 (active) | 1 (active) | 1 (active) | 1 (active) | 1 (active) | 1 (active) | 1 (active) | 1 (active) | 1 (active)
O=C(NCCCNc1nc(Nc2cccc(NC(=O)N3CCCC3)c2)ncc1I)c1cccs1 | 1 µM | 3 µM | 3 µM | 3 µM | 3 µM | 3 µM | 1 (active) | 1 (active) | 1 (active) | 1 (active) | 1 (active) | 1 (active) | 1 (active) | 1 (active) | 1 (active) | 1 (active) | 1 (active) | 1 (active) | 1 (active) | 1 (active)
CC(=O)O[C@H]1C(=O)[C@@]2(C)[C@H]([C@H](OC(=O)c3ccccc3)[C@]3(O)C[C@H](OC(=O)[C@H](O)[C@@H](NC(=O)c4ccccc4)c4ccccc4)C(C)=C1C3(C)C)[C@]1(OC(C)=O)CO[C@@H]1C[C@@H]2O [paclitaxel] | ≤ 0.3 µM | ≤ 0.3 µM | ≤ 0.3 µM | ≤ 0.3 µM | ≤ 0.3 µM | ≤ 0.3 µM | 1 (active) | 1 (active) | 1 (active) | 1 (active) | 1 (active) | 1 (active) | 1 (active) | 1 (active) | 1 (active) | 1 (active) | 1 (active) | 1 (active) | 1 (active) | 1 (active)
c1ccc2c(c1)Cc1c(Nc3ccc4c(c3)OCCO4)n[nH]c1-2 | 3 µM | 3 µM | 3 µM | 3 µM | 3 µM | 9 µM | 1 (active) | 1 (active) | 1 (active) | 1 (active) | 1 (active) | 1 (active) | 1 (active) | 1 (active) | 1 (active) | 1 (active) | 1 (active) | 1 (active) | 1 (active) | 1 (active)
NCC(=O)Nc1ccc(-n2nc(C(F)(F)F)cc2-c2ccc3c(ccc4ccccc43)c2)cc1 | 1 µM | 1 µM | 1 µM | 1 µM | 1 µM | 3 µM | 1 (active) | 1 (active) | 1 (active) | 1 (active) | 1 (active) | 1 (active) | 1 (active) | 1 (active) | 1 (active) | 1 (active) | 1 (active) | 1 (active) | 1 (active) | 1 (active)
Cc1cnc(NC(=O)Nc2cc(Br)c(C)cc2OC[C@@H]2CNCCO2)cn1 | 3 µM | 3 µM | 3 µM | 1 µM | 1 µM | 1 µM | 1 (active) | 1 (active) | 1 (active) | 1 (active) | 1 (active) | 1 (active) | 1 (active) | 1 (active) | 1 (active) | 1 (active) | 1 (active) | 1 (active) | 1 (active) | 1 (active)
Cc1cc(Nc2ncc3c(n2)N(C)C(=O)N(c2cc(NC(=O)c4cccc(C(F)(F)F)c4)ccc2C)C3)n(C)n1 [Pluripotin] | ≤ 0.3 µM | ≤ 0.3 µM | ≤ 0.3 µM | ≤ 0.3 µM | ≤ 0.3 µM | ≤ 0.3 µM | 1 (active) | 1 (active) | 1 (active) | 1 (active) | 1 (active) | 1 (active) | 1 (active) | 1 (active) | 1 (active) | 1 (active) | 1 (active) | 1 (active) | 1 (active) | 1 (active)
Cc1ccc(NC(=O)CCCCCC(=O)Nc2ccccc2N)cc1 | 1 µM | 3 µM | 1 µM | 3 µM | 3 µM | 3 µM | 1 (active) | 1 (active) | 1 (active) | 1 (active) | 1 (active) | 1 (active) | 1 (active) | 1 (active) | 1 (active) | 1 (active) | 1 (active) | 1 (active) | 1 (active) | 1 (active)
CN(C)c1ccc(C(=O)NCCCCCCC(=O)NO)cc1 | ≤ 0.3 µM | ≤ 0.3 µM | 1 µM | ≤ 0.3 µM | ≤ 0.3 µM | 1 µM | 1 (active) | 1 (active) | 1 (active) | 1 (active) | 1 (active) | 1 (active) | 1 (active) | 1 (active) | 1 (active) | 1 (active) | 1 (active) | 1 (active) | 1 (active) | 1 (active)
Cc1n[nH]c2ccc(-c3cncc(OC[C@@H](N)Cc4ccccc4)c3)cc12 | ≤ 0.3 µM | ≤ 0.3 µM | ≤ 0.3 µM | ≤ 0.3 µM | ≤ 0.3 µM | ≤ 0.3 µM | 1 (active) | 1 (active) | 1 (active) | 1 (active) | 1 (active) | 1 (active) | 1 (active) | 1 (active) | 1 (active) | 1 (active) | 1 (active) | 1 (active) | 1 (active) | 1 (active)
COc1cc2nc(-c3cc(F)ccc3O)nc(N[C@@H]3CNC[C@H]3C(C)(C)O)c2cc1OC | 3 µM | 9 µM | 9 µM | 9 µM | 9 µM | 1 µM | 1 (active) | 1 (active) | 1 (active) | 1 (active) | 1 (active) | 1 (active) | 1 (active) | 1 (active) | 1 (active) | 1 (active) | 1 (active) | 1 (active) | 1 (active) | 1 (active)
CCN(CC)c1ccc(/C=N/NC(=O)c2ccncc2)c(O)c1 | ≤ 0.3 µM | 1 µM | 1 µM | 1 µM | 1 µM | ≤ 0.3 µM | 1 (active) | 1 (active) | 1 (active) | 1 (active) | 1 (active) | 1 (active) | 1 (active) | 1 (active) | 1 (active) | 1 (active) | 1 (active) | 1 (active) | 1 (active) | 1 (active)
CC(C)c1cc(-c2n[nH]c(=O)n2-c2ccc3c(ccn3C)c2)c(O)cc1O [ganetespib] | ≤ 0.3 µM | ≤ 0.3 µM | ≤ 0.3 µM | ≤ 0.3 µM | ≤ 0.3 µM | ≤ 0.3 µM | 1 (active) | 1 (active) | 1 (active) | 1 (active) | 1 (active) | 1 (active) | 1 (active) | 1 (active) | 1 (active) | 1 (active) | 1 (active) | 1 (active) | 1 (active) | 1 (active)
N#Cc1c(C2CCNCC2)cc(-c2c(O)cccc2OCC2CC2)nc1N | 9 µM | 9 µM | 9 µM | 9 µM | 9 µM | 9 µM | 1 (active) | 1 (active) | 1 (active) | 1 (active) | 1 (active) | 1 (active) | 1 (active) | 1 (active) | 1 (active) | 1 (active) | 1 (active) | 1 (active) | 1 (active) | 1 (active)
CC(=C/[C@@H](C)C(=O)c1ccc(N(C)C)cc1)/C=C/C(=O)NO [Trichostatin A] | ≤ 0.3 µM | ≤ 0.3 µM | ≤ 0.3 µM | ≤ 0.3 µM | ≤ 0.3 µM | ≤ 0.3 µM | 1 (active) | 1 (active) | 1 (active) | 1 (active) | 1 (active) | 1 (active) | 1 (active) | 1 (active) | 1 (active) | 1 (active) | 1 (active) | 1 (active) | 1 (active) | 1 (active)
CN1CCN(c2ccc(OC(F)(F)F)c(Nc3ncc4c(n3)-c3c(c(C(N)=O)nn3CCO)CC4)c2)CC1 | ≤ 0.3 µM | ≤ 0.3 µM | ≤ 0.3 µM | ≤ 0.3 µM | ≤ 0.3 µM | ≤ 0.3 µM | 1 (active) | 1 (active) | 1 (active) | 1 (active) | 1 (active) | 1 (active) | 1 (active) | 1 (active) | 1 (active) | 1 (active) | 1 (active) | 1 (active) | 1 (active) | 1 (active)
COc1ccc(S(=O)(=O)Nc2cccnc2Nc2ccc(O)cc2)cc1 | 1 µM | 1 µM | 1 µM | 1 µM | 3 µM | 1 µM | 1 (active) | 1 (active) | 1 (active) | 1 (active) | 1 (active) | 1 (active) | 1 (active) | 1 (active) | 1 (active) | 1 (active) | 1 (active) | 1 (active) | 1 (active) | 1 (active)
O=C(CCCc1ccc(-c2ccccc2F)cc1)Nc1ccc(O)cc1 | 1 µM | 1 µM | 1 µM | 1 µM | 1 µM | 3 µM | 1 (active) | 1 (active) | 1 (active) | 1 (active) | 1 (active) | 1 (active) | 1 (active) | 1 (active) | 1 (active) | 1 (active) | 1 (active) | 1 (active) | 1 (active) | 1 (active)
NC(=O)Nc1sc(-c2ccc(F)cc2)cc1C(N)=O | 3 µM | 3 µM | 3 µM | 9 µM | 3 µM | 9 µM | 1 (active) | 1 (active) | 1 (active) | 1 (active) | 1 (active) | 1 (active) | 1 (active) | 1 (active) | 1 (active) | 1 (active) | 1 (active) | 1 (active) | 1 (active) | 1 (active)
